Consider 16 molecules from PubChem BioAssay.

Activity calls are given as the source filed them.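 How the source made its calls, unless noted: active means compounds lowering colon cancer cell viability after pretreatment blocking the GSK3B kinase; inactive means the rest.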

Assay [1] is described as follows: Wnt pathway potentiators raising nuclear beta-catenin – imaging, WNT3A-conditioned medium, mouse C2C12, NPC library, primary screen (AID 1117326; in the data active means nuclear beta-catenin stimulation mostly above about 4.2%, no sharp cut-off; inactive means mostly below about 10%; further: reference of the scale not given here). The conditions noted are these: stronger effect = higher value.
Assay [2] can be described thus: stimulators of insulin release from INS-1E, primary screen, cell-based, 5 mM glucose, NPC library (AID 1117329;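 active means compound raises insulin release from rat beta cells at 5 mM glucose, no numeric limit stated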; further: reference of the scale not given here). The conditions noted are these: rat INS-1E insulin secretion, at 10 µM, stronger effect = higher value.
The nature of assay [3]: growth inhibition of GSK3B-pretreated HCT116 cells – cell-based, CellTiter-Glo, 0.2 to 20 µM (AID 1117336). The conditions noted are these: HCT116 viability after GSK3B inhibitor, at 20 µM, stronger effect = higher value.
Assay [4] is described as follows: inhibition of endothelial tube formation, primary screen, imaging, VEGF stimulated, CD31 staining, tube area, NPC library (AID 1117340;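 active means compound that reduces growth-factor-driven endothelial tube area in a mixed cell culture, no cutoff stated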). Particulars: VEGF-stimulated ADSC/ECFC co-culture, at 10 µM, stronger effect = higher value.
A short description of assay [5]: GLP1 release stimulators, primary, NCI-H716, NPC library (AID 1117341;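 active means compound raises GLP1 secretion from the human gut endocrine cells, with no numeric limit stated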; further: reference of the scale not given here). Particulars: NCI-H716 cells, at 10 µM, stronger effect = higher value.
A short description of assay [6]: HCT116 colon cancer cell growth inhibition, primary screen, CellTiter-Glo luminescence, NPC library (AID 1117342;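 active means compounds that lower survival of HCT116 colon cancer cells in the luminescence readout, no numeric limit stated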). The conditions noted are these: at 20 µM (top of the series).
Assay [7] in a line: reduced SW480 viability measured with CellTiter-Glo, NPC library, primary (AID 1117343;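 active means compounds that lower viability of the colon cancer cells in the luminescence readout, with no numeric limit stated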). The conditions noted are these: CellTiter-Glo luminescence; at 20 µM (top of the series). (ATP-based viability assays read luminescence as a measure of living cells.)
A short description of assay [8]: NPC library primary testing for decreased DLD-1 cell viability via CellTiter-Glo (AID 1117346;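 active means compounds that lower survival of DLD-1 colon cancer cells in the luminescence readout, no cutoff given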). The conditions noted are these: DLD-1 viability, CellTiter-Glo luminescence; at 20 µM (top of the series).

Take `CCCN(CCC)C(=O)Cc1c(-c2ccc(Cl)cc2)nc2ccc(Cl)cn12`: the nuclear beta-catenin stimulation in assay [1] (at 10 µM) was -2% (inactive); in assay [1] (stimulation, at 2 µM) it was -0.8%. Besides, the insulin secretion stimulation in assay [2] is 11.7% (inactive). For the same molecule, the viability decrease in assay [3] was 10.8% (inactive). The tube area decrease in assay [4] is -7.3% (inactive). For the same molecule, the GLP1 secretion stimulation in assay [5] was -2.3% (inactive). In assay [6], the inhibition of viability was 49.5% (inactive). Further, the viability decrease (inhibition) in assay [7] is 18% (inactive); in assay [8], 27.1% (inactive).

For the molecule `CC(Cc1ccc2c(c1)OCO2)NCC(O)c1ccc(O)c(O)c1` (centres undefined), the nuclear beta-catenin stimulation in assay [1] (at 10 µM) was 2.6% (inactive); in assay [1] (stimulation, at 2 µM) it was -0.2%. Further, the insulin secretion stimulation in assay [2] is 2.9% (inactive). The viability decrease in assay [3] is 38.3% (inactive). The tube area decrease in assay [4] is 21.3% (inactive). Also, in assay [5], the GLP1 secretion stimulation was -2% (inactive). Besides, in assay [6], the inhibition of viability was 25.8% (inactive). Also, the viability decrease (inhibition) in assay [7] was 40.4% (inactive); in assay [8] it was 14.6% (inactive).

`CC[N+]1(CC)CCC(OC(=O)C(O)(c2ccccc2)c2ccccc2)C1` (centres undefined): the nuclear beta-catenin stimulation in assay [1] (at 10 µM) was -0.2% (inactive); in assay [1] (stimulation, at 2 µM), -1.8%. The insulin secretion stimulation in assay [2] was 3.25% (inactive). Further, the viability decrease in assay [3] is 4.8% (inactive). The tube area decrease in assay [4] was 1.2% (inactive). Besides, in assay [5], the GLP1 secretion stimulation was 2.4% (inactive). Further, in assay [6], the inhibition of viability is 4.2% (inactive). Besides, the viability decrease (inhibition) in assay [7] was -12.8% (inactive); in assay [8], -6.4% (inactive).

As to `CCO[C@H]1O[C@@H]2OC3(C)CC[C@H]4[C@H](C)CC[C@@H]([C@H]1C)[C@@]24OO3`, the nuclear beta-catenin stimulation in assay [1] (at 10 µM) was 6.9% (inactive); in assay [1] (stimulation, at 2 µM), 25.2%. The insulin secretion stimulation in assay [2] was 2.6% (inactive). In addition, the viability decrease in assay [3] is 50.5% (active). In addition, in assay [4], the tube area decrease was 34.8% (inactive). For the same molecule, the GLP1 secretion stimulation in assay [5] is 6.1% (inactive). Besides, the inhibition of viability in assay [6] was 34.8% (inactive). Besides, the viability decrease (inhibition) in assay [7] is 37.5% (inactive); in assay [8], 37.1% (inactive).

As for `Cc1c(Cl)c(=O)oc2cc(OP(=O)(OCCCl)OCCCl)ccc12`, the nuclear beta-catenin stimulation in assay [1] (at 10 µM) was 0.5% (inactive); in assay [1] (stimulation, at 2 µM), 0%. The insulin secretion stimulation in assay [2] was 4.8% (inactive). In addition, the viability decrease in assay [3] is 12.2% (inactive). Moreover, the tube area decrease in assay [4] is 14.4% (inactive). In addition, the GLP1 secretion stimulation in assay [5] was -2.3% (inactive). The inhibition of viability in assay [6] was 35.4% (inactive). Besides, the viability decrease (inhibition) was 29.5% (inactive) in assay [7] and 0.8% (inactive) in assay [8].

For `O=c1c(C2CC(c3ccc(-c4ccc(Br)cc4)cc3)Cc3ccccc32)c(O)sc2ccccc12` (centres undefined), the nuclear beta-catenin stimulation in assay [1] (at 10 µM) is 0% (inactive); in assay [1] (stimulation, at 2 µM), -2.4%. The insulin secretion stimulation in assay [2] was 1.05% (inactive). The viability decrease in assay [3] was 117% (active). Besides, in assay [4], the tube area decrease is 34.2% (inactive). The GLP1 secretion stimulation in assay [5] was 4.8% (inactive). Moreover, in assay [6], the inhibition of viability was 123% (active). Moreover, the viability decrease (inhibition) was 157% (active) in assay [7] and 101% (active) in assay [8].

With `O=C1OC(CCN2CCCCC2)OC1(c1ccccc1)c1ccccc1` (centres undefined), the nuclear beta-catenin stimulation is 15% (inactive) in assay [1] (at 10 µM) and 0.5% in assay [1] (stimulation, at 2 µM). For the same molecule, the insulin secretion stimulation in assay [2] is 5.9% (inactive). In addition, in assay [3], the viability decrease is 0.7% (inactive). The tube area decrease in assay [4] is 6% (inactive). Moreover, in assay [5], the GLP1 secretion stimulation is 4.4% (inactive). Besides, in assay [6], the inhibition of viability was 1.1% (inactive). The viability decrease (inhibition) is 15% (inactive) in assay [7] and 92.8% (active) in assay [8].

As for `C[C@]12CC[C@H]3[C@@H](CCC4=CC(=O)CC[C@@]43C)[C@@H]1CC[C@@H]2C(=O)O`, the nuclear beta-catenin stimulation in assay [1] (at 10 µM) was 0.7% (inactive); in assay [1] (stimulation, at 2 µM) it was 0.3%. In assay [2], the insulin secretion stimulation was 0.2% (inactive). Moreover, the viability decrease in assay [3] was 3.5% (inactive). The tube area decrease in assay [4] is 8.1% (inactive). In assay [5], the GLP1 secretion stimulation is -3.2% (inactive). Also, the inhibition of viability in assay [6] was 5.9% (inactive). Also, the viability decrease (inhibition) in assay [7] is -1.3% (inactive); in assay [8] it was 2.4% (inactive).

On to `COP(=S)(OC)SCN1C(=O)c2ccccc2C1=O`, for which the nuclear beta-catenin stimulation in assay [1] (at 10 µM) was 0.4% (inactive); in assay [1] (stimulation, at 2 µM), 1.1%. In assay [2], the insulin secretion stimulation is -0.9% (inactive). In addition, the viability decrease in assay [3] is -8.95% (inactive). Further, the tube area decrease in assay [4] was 1.5% (inactive). Moreover, in assay [5], the GLP1 secretion stimulation is 0% (inactive). In addition, the inhibition of viability in assay [6] was -8.5% (inactive). Also, the results for the viability decrease (inhibition) in assay [7] and in assay [8] were 6.9% (inactive) and 24.4% (inactive), respectively.

`CC(Cc1ccccc1)NC=O` (centres undefined): the nuclear beta-catenin stimulation in assay [1] (at 10 µM) was -2.3% (inactive); in assay [1] (stimulation, at 2 µM) it was -0.1%. For the same molecule, the insulin secretion stimulation in assay [2] was 1.5% (inactive). For the same molecule, the viability decrease in assay [3] is -5.7% (inactive). For the same molecule, the tube area decrease in assay [4] was 1.3% (inactive). The GLP1 secretion stimulation in assay [5] was -5.4% (inactive). In addition, in assay [6], the inhibition of viability was 8.8% (inactive). For the same molecule, the viability decrease (inhibition) was 16.7% (inactive) in assay [7] and -4.6% (inactive) in assay [8].

As to `Clc1ccccc1N1CCNCC1`, the nuclear beta-catenin stimulation was 0.1% (inactive) in assay [1] (at 10 µM) and -2.2% in assay [1] (stimulation, at 2 µM). The insulin secretion stimulation in assay [2] was 5.2% (inactive). Besides, the viability decrease in assay [3] was 4.1% (inactive). Moreover, the tube area decrease in assay [4] is -12% (active). Further, the GLP1 secretion stimulation in assay [5] is 3.6% (inactive). In addition, in assay [6], the inhibition of viability is 48.4% (inactive). Moreover, the viability decrease (inhibition) in assay [7] was 19% (inactive); in assay [8], 2% (inactive).

Consider `CC1=C(C(=O)O)N2C(=O)[C@@H](N)[C@H]2SC1`, for which the nuclear beta-catenin stimulation is -0.8% (inactive) in assay [1] (at 10 µM) and 0.3% in assay [1] (stimulation, at 2 µM). Moreover, the insulin secretion stimulation in assay [2] was 0.4% (inactive). The viability decrease in assay [3] is 9.7% (inactive). Also, the tube area decrease in assay [4] is -6.3% (inactive). Further, the GLP1 secretion stimulation in assay [5] was 4.2% (inactive). Besides, in assay [6], the inhibition of viability is 13.3% (inactive). In addition, the figures for the viability decrease (inhibition) in assay [7] and in assay [8] were 33.8% (inactive) and 21.2% (inactive), respectively.

In the case of `CCCOC(=O)Cc1ccc(OCC(=O)N(CC)CC)c(OC)c1`, the nuclear beta-catenin stimulation was 0.4% (inactive) in assay [1] (at 10 µM) and 1.3% in assay [1] (stimulation, at 2 µM). The insulin secretion stimulation in assay [2] was -1.7% (inactive). Besides, the viability decrease in assay [3] is 0.2% (inactive). Besides, in assay [4], the tube area decrease is -2.3% (inactive). Besides, the GLP1 secretion stimulation in assay [5] is -1.8% (inactive). The inhibition of viability in assay [6] is 9.6% (inactive). In addition, the results for the viability decrease (inhibition) in assay [7] and in assay [8] were 8.2% (inactive) and -4.8% (inactive), respectively.

As to `Oc1ccc([C@H]2CNCc3c2ccc(O)c3O)cc1O`, the nuclear beta-catenin stimulation was 0.8% (inactive) in assay [1] (at 10 µM) and 0.2% in assay [1] (stimulation, at 2 µM). Further, in assay [2], the insulin secretion stimulation was 3.5% (inactive). The viability decrease in assay [3] was 86.5% (active). Further, the tube area decrease in assay [4] was 13.1% (inactive). Besides, the GLP1 secretion stimulation in assay [5] was 23.9% (active). In assay [6], the inhibition of viability is 57.5% (active). In addition, the results for the viability decrease (inhibition) in assay [7] and in assay [8] were 60.8% (active) and 38.4% (inactive), respectively.

Take `CN1CCC(O)(c2ccc(F)cc2)C(C(=O)c2ccc(F)cc2)C1` (centres undefined): the nuclear beta-catenin stimulation in assay [1] (at 10 µM) is 20.8% (inactive); in assay [1] (stimulation, at 2 µM), 1.6%. Besides, in assay [2], the insulin secretion stimulation is 5% (inactive). Besides, the viability decrease in assay [3] is -1.23% (inactive). Also, the tube area decrease in assay [4] is 18% (inactive). The GLP1 secretion stimulation in assay [5] was 4.8% (inactive). Also, the inhibition of viability in assay [6] is 4.35% (inactive). Moreover, the viability decrease (inhibition) in assay [7] was 87% (active); in assay [8] it was 72.8% (active).

With `CC(Cc1ccccc1)N(C)Cc1ccco1` (centres undefined), the nuclear beta-catenin stimulation in assay [1] (at 10 µM) is -0.5% (inactive); in assay [1] (stimulation, at 2 µM), 0.7%. Further, the insulin secretion stimulation in assay [2] was 2.3% (inactive). Also, the viability decrease in assay [3] is -12.2% (inactive). The tube area decrease in assay [4] was 25.5% (inactive). In addition, the GLP1 secretion stimulation in assay [5] was 0.1% (inactive). The inhibition of viability in assay [6] is 8.5% (inactive). The viability decrease (inhibition) was 4.3% (inactive) in assay [7] and -1.8% (inactive) in assay [8].
